Screening results (PubChem BioAssay)
In the library only some 2.4% were active in any assay of this set; here they are far more common.
Cruzain noTriton – qHTS Assay for Promiscuous and Specific Inhibitors of Cruzain (without detergent); purified cruzain, Z-FR-AMC fluorescence, no detergent; Potency, µM, for the others: max response, negative = inhibition, usual class: inhibitors; actives 2.3% (n = 200,000);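 note: plate controls were enzyme without inhibitor for no effect and buffer without enzyme for full effect; nearly all actives have a fitted effect of over 40% in size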
Target sequence (P25779 123-467 limits assumed): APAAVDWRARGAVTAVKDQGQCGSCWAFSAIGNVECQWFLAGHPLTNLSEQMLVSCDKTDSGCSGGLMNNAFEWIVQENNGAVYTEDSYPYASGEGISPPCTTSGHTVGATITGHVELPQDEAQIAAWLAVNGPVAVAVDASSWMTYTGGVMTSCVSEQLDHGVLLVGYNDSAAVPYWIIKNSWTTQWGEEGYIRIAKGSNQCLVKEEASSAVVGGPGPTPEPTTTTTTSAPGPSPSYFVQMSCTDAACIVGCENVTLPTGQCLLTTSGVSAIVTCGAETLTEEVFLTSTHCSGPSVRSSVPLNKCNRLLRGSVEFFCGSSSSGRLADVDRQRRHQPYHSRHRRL
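Purified cruzain at 1.5 nM, pre-incubated 15 min with compound at room temperature in 100 mM sodium acetate pH 5.5, 5 mM DTT, 0.00005% Triton X-100. Reaction started with 2 uM Z-FR-AMC; AMC fluorescence increase over 60 s gives rate.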
Cruzain Triton – qHTS Assay for Promiscuous and Specific Inhibitors of Cruzain (with detergent); Cruzipain (Trypanosoma cruzi), P25779; purified cruzain, Z-FR-AMC fluorescence, 0.01% Triton; Potency, µM, inactives show max response, negative = inhibition, most hits filed as inhibitors; actives 0.43% (n = 200,000); AID 1478, 2009;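 note: plate controls were neutral wells for no effect and buffer without enzyme for full effect; nearly all actives have a fitted effect of over 40% in size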
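Compounds were screened in titration against cruzain (1.5 nM) with 0.01% Triton X-100 to counter colloidal aggregation. Activity was the AMC fluorescence increase over 60 s after adding 2 uM Z-FR-AMC at pH 5.5.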
The depositor's hits bear a star; ? = inconclusive. Calls come from the whole dose curve; as a rule, active = well fitted curve in the direction sought with a large enough effect; inconclusive = small, poorly fitted or top-dose-only effect, or another doubt; inactive = no such curve, though single readings can be large; an effect the other way counts as inactive or inconclusive. Potency is the fitted concentration of half-maximal effect.

SMILES | Cruzain noTriton | Cruzain Triton
COC(=O)C(Cc1ccccc1)NC(=O)C(CC(C)C)NC(=O)OC(C)(C)C (configuration not stated) | 32µM* | 16µM*
Cc1nnc(SCC(=O)N2CC(=O)Nc3ccccc32)n1-c1ccccc1 | -4% | 2%
COc1ccc(C)cc1NS(=O)(=O)c1ccc2[nH]c(=O)c(=O)[nH]c2c1 | -15% | -4%
COC(=O)c1ccccc1NC(=O)NCc1ccc2c(c1)OCO2 | -9% | 1%
Cc1ccc(NCC(=O)N/N=C/c2cc3ccccc3nc2Cl)cc1 | 25µM* | -15%
COc1ccc(-c2nnc3sc(-c4ccccc4OC)nn23)cc1 | ? | 0%
O=C(Nc1ccc(O)c(-c2nc3ccccc3s2)c1)c1cc(=O)c2ccccc2o1 | ? | -14%
O=C(Cc1cn2ccsc2n1)Nc1cccc2cnccc12 | 13µM* | ?
COc1ccc(Cl)cc1NC(=O)Cn1c(=O)n(Cc2ccco2)c(=O)c2cccnc21 | -7% | -4%
N#CC(C#N)=CC1=C2OC(c3ccccc3)=CC(c3ccccc3)=C2CCC1 | 5µM* | 2%
Cc1nc(NC(=O)COC(=O)CCc2nc3ccccc3s2)c(Cl)cc1Cl | -6% | -4%
O=C(Nc1ccccc1N1CCCC1)c1cc2ccccc2o1 | -13% | -2%
CCOc1ccc(NC(=O)Cn2c(=O)n(-c3cccc(OC)c3)c(=O)c3c4c(sc32)CCCC4)cc1 | -3% | -2%
O=C(CN(Cc1ccccc1)S(=O)(=O)c1ccc2c(c1)OCCO2)Nc1ccc2c(c1)OCCO2 | 20µM* | -1%
CC1CCCCC12NC(=O)N(CC(=O)Nc1sc3c(c1C(N)=O)CCC3)C2=O (configuration not stated) | 8% | -22%
Oc1oc(-c2ccco2)nc1C=Nc1ccccc1 | -9% | -21%
C[C@@H]1C(=O)OC2C[C@@]34[C@H]5C[C@@H](C(C)(C)C)[C@@]36C(O)C(=O)O[C@H]6O[C@@]4(C(=O)O5)[C@]21O (some centres not stated) | -1% | 1%
O=C(NCCCO)C(=O)NCC(c1ccc2c(c1)OCO2)N1CCOCC1 (configuration not stated) | -15% | 0%
CC(C)c1ccc(NC(=O)CSc2ncc3c(n2)-c2ccccc2N(C)S3(=O)=O)cc1 | -4% | 0%
Cc1c(C(=O)OCc2ccccc2)[nH]c2c1C(=O)CC(c1ccc(C(C)(C)C)cc1)C2 (configuration not stated) | -9% | -2%
c1coc(C2Nc3cccc4cccc(c34)N2)c1 | 7.9µM* | -11%
CCOc1ccc(-n2c(=O)cc(N3CCN(c4ccccc4)CC3)[nH]c2=O)cc1 | 2µM* | 2%
O=C(NCCOCCO)C(=O)Nc1c2c(nn1-c1ccc(F)cc1)CSC2 | ? | -9%
COCC(C)NC(C(=O)Nc1ccc(C)c(Cl)c1)c1ccccc1 (configuration not stated) | -2% | 0%
CC1/C=C/C=C/C=C/C=C/C=C/C=C/C=C/C(OC2OC(C)C(O)C(N)C2O)CC2O[C@@](O)(CC(O)CC(O)C(O)CCC(O)CC(O)CC(=O)OC(C)[C@H](C)C1O)CC(O)C2C(=O)O (some centres not stated) | ? | -13%
SMILES | Cruzain noTriton | Cruzain Triton
O=C(O)Cc1cc2ccccc2nc1C(=O)O | 2% | -2%
Cc1cccc(Cc2cnc(NC(=O)CN3C(=O)/C(=C/c4ccccc4)SC3=S)s2)c1 | ? | -5%
CCNC(=S)N/N=C/c1ccc(OCCOc2ccccc2C)cc1 | 16µM* | 2%
CCOc1ccc(NC(=O)C2CC(=O)N(CC)C(=Nc3ccc4c(c3)OCO4)S2)cc1 (configuration not stated) | -10% | -3%
COC(=O)c1sc2nc(SCc3ccccc3C#N)n(N)c(=O)c2c1C | 32µM* | -8%
CCCc1ccc(-c2cc(C(=O)N/N=C/c3ccc([N+](=O)[O-])o3)c3ccccc3n2)cc1 | 16µM* | -2%
N#Cc1sc2nc(-c3cccs3)cc(-c3ccc(Cl)cc3)c2c1N | 13µM* | 1%
COc1ccc(NC(=O)/C(C#N)=C/c2ccc(OCc3ccccc3F)cc2)cc1 | 4µM* | -1%
O=C1N=C(N2CCN(c3ccccc3)CC2)SC1Cc1ccccc1 (configuration not stated) | -7% | -26%
Cc1ccc(N=C2NC(=O)/C(=C/c3cccs3)S2)cc1C | ? | -6%
CCOC(=O)c1ccc(NC(=O)CC(C)n2nc(C)cc2C)cc1 (configuration not stated) | ? | -5%
CC(C)C(c1nnnn1C1CCCC1)N1CCc2ccccc21 (configuration not stated) | 2% | 0%
CC(C)=CCC/C(C)=C/CC/C(C)=C/CSc1ccccc1C(=O)O | 17% | -25%
Cc1ccc(/C=C(\NC(=O)c2ccccc2)C(=O)OCc2ccccc2)cc1 | ? | 7.9µM*
Cc1ccc(Cl)cc1N1CCN(S(=O)(=O)c2cccc(S(=O)(=O)N3CCCC3)c2)CC1 | ? | 3%
O=C(Oc1ccccc1)N1CCC2(CC1)CN(c1ccccc1)C2 | -27% | 1%
O=C1CC(SCc2nc3ccccc3[nH]2)C(=O)N1c1ccc(F)cc1 (configuration not stated) | ? | -7%
O=C(Nc1ccc(N2CCN(C(=O)c3ccccc3)CC2)cc1)c1ccc(Br)o1 | ? | -5%
Cc1cccn2c(=O)c3cc(C#N)c(=O)n(-c4nnc(SCc5ccc(Cl)cc5)s4)c3nc12 | 20µM* | -6%
COc1ccc(-c2csc(N3C(=O)CNC3=S)n2)cc1 | ? | -2%
Nc1ccc(O)c(-c2nc3ccccc3s2)c1 | 3.2µM* | -24%
N#Cc1c(-c2ccc(C(F)(F)F)cc2)cc(-c2ccccc2)[nH]c1=S | -15% | 3%
C=C(C)CSc1nnc([C@@H](N)Cc2c[nH]c3ccccc23)o1 | 2% | -5%
O=C1N/C(=N\N=C\c2cccs2)SC1Cc1ccc(Cl)cc1 (configuration not stated) | 2.5µM* | -6%
COc1ccc(CCn2c3c(c(=O)[nH]c2=O)C(NC(=O)c2ccccc2)(C(F)(F)F)C(=O)N3)cc1OC (configuration not stated) | 8% | -2%
SMILES | Cruzain noTriton | Cruzain Triton
CC(C)Oc1cccc(-n2c(CCc3c[nH]c4ccc(Br)cc34)nc3ccccc3c2=O)c1 | 32µM* | 5%
CCOc1ccc2c(c1)-c1c(ssc1=S)C(C)(C)N2C(=O)CSC1=NCCS1 | 16µM* | -7%
Cc1ccccc1OCCn1c(CCNC(=O)C(C)C)nc2ccccc21 | 1% | -4%
CCOc1ccc(Nc2cc(C)nc3nc(Cc4ccc(Cl)cc4)nn23)cc1 | -3% | -6%
Cc1ccc(C(=O)c2sc3c(c2N)c(=O)[nH]c(=O)n3CCc2ccccc2)cc1 | 13µM* | -15%
Cc1nc(SCC(=O)c2cc3ccccc3oc2=O)c(C#N)c(-c2ccccc2)c1C(=O)Nc1ccccc1 | 20µM* | -1%
O=C1CC(=C(c2ccccc2)c2ccccc2)C(=O)N1CCCN1CCN(c2cccc(Cl)c2)CC1 | ? | -1%
Nc1nonc1-c1nc2ccccc2n1CC(=O)Nc1cccc(Cl)c1Cl | 2% | -1%
O=C(NC(=S)Nc1nc2c(ccc3ccccc32)s1)c1cccs1 | 20µM* | -1%
O=[N+]([O-])c1ccccc1S(=O)(=O)NCCC1=CCCCC1 | -2% | 0%
CC1(c2cc([N+](=O)[O-])cc([N+](=O)[O-])c2)CC(C)(C)N(C(=O)c2ccccc2)c2ccccc21 (configuration not stated) | 10µM* | 5%
CCN(CC)C(=O)Cn1cc(SCC(=O)Nc2ccccc2F)c2ccccc21 | 22% | 0%
COc1cccc(-n2c(SCC(=O)Nc3cc(C)ccc3C)nc3c(oc4ccccc43)c2=O)c1 | -9% | -1%
Cc1ccccc1Nc1c(-c2ccsc2)nc2c(C)cccn12 | 5% | -9%
N#Cc1c(-c2ccccc2)cc(C2CC2)nc1SCC(=O)c1cccs1 | ? | 1%
Cc1ccc(NCc2cccn2-c2nnc(N3CCC(C(=O)NCc4ccc(OC(C)C)cc4)CC3)s2)cc1 | -13% | -4%
COc1ccc(-c2nn(CCC(=O)O)cc2/C=C2\SC(N)=NC2=O)cc1OC | 3% | -4%
